Laboratory results taken from PubChem BioAssay AID1159580 (chemical genetic matrix, 2015).
Several values for one entry are separate records, joined by “and”; a condition that tells them apart may be missing. Equal entries are not always repeated. Screen size: about 5,500 compounds; about 2,000 (36%) were called active. Not shown: some 18% with an inconclusive outcome. No stated cut-off is given here; in the data, active means normalized growth mostly below about 0.91 (no sharp cut-off); inconclusive means no clear call, values can overlap the other calls; inactive means mostly above about 0.92. Some of the results follow.

Assay: chemical genetic growth profiling, strain panel (AID 1159580);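 further: tested at 20 µM; growth read once vehicle control cultures reached saturation at 30 °C; 1 = growth at the plate median or of vehicle wells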
Details: S. cerevisiae deletion strains, growth OD

Measured: normalized growth

O=C(O)c1nc2cc(Cl)c(Cl)cc2[nH]c1=O
inactive: locus YAL013W, strain DEP1, stronger effect = lower value 1.02 | locus YAL021C, strain ccr4, stronger effect = lower value 0.995 | locus YAL026C, strain drs2, stronger effect = lower value 1.03 | locus YAL030W, strain snc1, stronger effect = lower value 1.01 | locus YBL061C, strain skt5, stronger effect = lower value 1.01 | locus YBR009C, strain hhf1, stronger effect = lower value 1.04 | locus YBR021W, strain FUR4, stronger effect = lower value 1.02 | locus YBR023C, strain chs3, stronger effect = lower value 1.03 | locus YBR171W, strain sec66, stronger effect = lower value 1.04 | locus YBR229C, strain ROT2, stronger effect = lower value 1.01 | locus YBR231C, strain swc5, stronger effect = lower value 1.02 | locus YBR279W, strain paf1, stronger effect = lower value 1.01 | locus YCL011C, strain gbp2, stronger effect = lower value 1.02 | locus YCL016C, strain dcc1, stronger effect = lower value 1.01 | locus YCL029C, strain bik1, stronger effect = lower value 0.99 | locus YCL061C, strain MRC1, stronger effect = lower value 1.03 | locus YCL069W, strain vba3, stronger effect = lower value 1.01 | locus YCR088W, strain abp1, stronger effect = lower value 1.01 | locus YDL005C, strain med2, stronger effect = lower value 1.02 | locus YDL035C, strain GPR1, stronger effect = lower value 1.01 | locus YDL040C, strain nat1, stronger effect = lower value 0.995 | locus YDL074C, strain BRE1, stronger effect = lower value 1.03 | locus YDL101C, strain DUN1, stronger effect = lower value 1.02 | locus YDL134C, strain PPH21, stronger effect = lower value 1 | locus YDL185W, strain tfp1, stronger effect = lower value 0.956 | locus YDL192W, strain arf1, stronger effect = lower value 0.993 | locus YDR001C, strain nth1, stronger effect = lower value 1.01 | locus YDR069C, strain doa4, stronger effect = lower value 1.04 | locus YDR101C, strain arx1, stronger effect = lower value 1.01 | locus YDR137W, strain rgp1, stronger effect = lower value 0.974 | locus YDR150W, strain NUM1, stronger effect = lower value 0.978 | locus YDR159W, strain sac3, stronger effect = lower value 1.01 | locus YDR162C, strain NBP2, stronger effect = lower value 1.03 | locus YDR195W, strain ref2 1.04 | locus YDR297W, strain sur2, stronger effect = lower value 1.01 | locus YDR318W, strain mcm21, stronger effect = lower value 0.994 | locus YDR334W, strain swr1, stronger effect = lower value 1.02 | locus YDR335W, strain msn5, stronger effect = lower value 1.02 | locus YDR388W, stronger effect = lower value 1.01 | locus YDR392W, strain spt3, stronger effect = lower value 0.968 | locus YDR502C, strain sam2, stronger effect = lower value 1.01 | locus YEL003W, strain gim4, stronger effect = lower value 1.03 | locus YEL037C, strain rad23, stronger effect = lower value 1.02 | locus YEL061C, strain CIN8 (second series), stronger effect = lower value 1.02 | locus YEL061C, strain CIN8, stronger effect = lower value 0.998 | locus YER015W, strain faa2, stronger effect = lower value 1.01 | locus YER016W, strain bim1, stronger effect = lower value 1.01 | locus YER110C, stronger effect = lower value 0.992 | locus YER111C, strain swi4, stronger effect = lower value 1.03 | locus YER155C, strain BEM2 (second series), stronger effect = lower value 1.03 | locus YER155C, strain BEM2, stronger effect = lower value 0.996 | locus YER167W, strain BCK2, stronger effect = lower value 1 | locus YFR010W, strain ubp6, stronger effect = lower value 1.03 | locus YGL078C, strain dbp3, stronger effect = lower value 0.992 | locus YGL086W, strain mad1, stronger effect = lower value 0.979 | locus YGL167C, strain pmr1, stronger effect = lower value 1.01 | locus YGL173C, strain kem1, stronger effect = lower value 1.02 | locus YGL227W, strain vid30, stronger effect = lower value 1.02 | locus YGL240W, strain doc1, stronger effect = lower value 1.03 | locus YGL248W, strain PDE1, stronger effect = lower value 1.01 | locus YGL253W, strain hxk2, stronger effect = lower value 1.03 | locus YGR078C, strain PAC10, stronger effect = lower value 1.03 | locus YGR135W, strain pre9, stronger effect = lower value 1.02 | locus YGR229C, strain SMI1, stronger effect = lower value 1.07 | locus YGR252W, strain gcn5, stronger effect = lower value 1 | locus YHR013C, strain ard1, stronger effect = lower value 0.994 | locus YHR027C, strain rpn1, stronger effect = lower value 1.02 | locus YHR030C, strain SLT2, stronger effect = lower value 0.995 and 0.994 | locus YHR079C, strain IRE1 (second series), stronger effect = lower value 0.997 | locus YHR079C, strain IRE1, stronger effect = lower value 0.999 | locus YHR094C, strain hxt1, stronger effect = lower value 0.983 | locus YHR129C, strain ARP1, stronger effect = lower value 1.01 | locus YHR142W, strain chs7, stronger effect = lower value 0.984 | locus YHR200W, strain rpn10, stronger effect = lower value 0.99 | locus YIL066C, strain RNR3, stronger effect = lower value 1 | locus YIL073C, strain SPO22, stronger effect = lower value 0.946 | locus YIR030C, strain dcg1, stronger effect = lower value 0.992 | locus YJL092W, strain hpr5, stronger effect = lower value 1.02 | locus YJL095W, strain BCK1 (second series), stronger effect = lower value 1 | locus YJL095W, strain BCK1, stronger effect = lower value 1.05 and 0.986 | locus YJL115W, strain asf1, stronger effect = lower value 1.02 | locus YJL129C, strain trk1, stronger effect = lower value 1.01 | locus YJL134W, strain LCB3, stronger effect = lower value 0.994 | locus YJL154C, strain vps35, stronger effect = lower value 1 | locus YJL164C, strain tpk1, stronger effect = lower value 0.999 | locus YJL166W, strain qcr8, stronger effect = lower value 1.02 | locus YJL168C, strain set2, stronger effect = lower value 1.01 | locus YJL187C, strain SWE1 (second series), stronger effect = lower value 1.01 | locus YJL187C, strain SWE1, stronger effect = lower value 1.02 | locus YJR043C, strain POL32, stronger effect = lower value 1.02 | locus YJR066W, strain TOR1, stronger effect = lower value 0.985
